PMC11006913

How the values were obtained:
Assay in all cases: PBM; 200 nM protein, PBS
Conditions in all cases: dsDNA, one strand shown
[1] = biological target: PROP1 (Homo sapiens, UniProt O75360 56-141)
[2] = biological target: PROP1 (Homo sapiens, UniProt O75360 56-141, F88S)
[3] = biological target: PROP1 (Homo sapiens, UniProt O75360 56-141, R99H)
[4] = biological target: VAX1 (Homo sapiens, UniProt Q5SQQ9 86-172)
[5] = biological target: VAX1 (Homo sapiens, UniProt Q5SQQ9 86-172, T142I)
[6] = biological target: VAX1 (Homo sapiens, UniProt Q5SQQ9 86-172, K157R)
[7] = biological target: NKX3-2 (Homo sapiens, UniProt P78367 192-278, P234S)
[8] = biological target: NKX3-2 (Homo sapiens, UniProt P78367 192-278)
[9] = biological target: HOXD13 (Homo sapiens, UniProt P35453 263-343, T313A)
HOXD13, sequence (P35453 263-343 T313A): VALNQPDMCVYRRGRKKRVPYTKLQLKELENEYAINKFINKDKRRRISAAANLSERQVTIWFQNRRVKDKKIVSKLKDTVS

VAX1 (Homo sapiens, UniProt Q5SQQ9 86-172, K157R), sequence (Q5SQQ9 86-172 K157R): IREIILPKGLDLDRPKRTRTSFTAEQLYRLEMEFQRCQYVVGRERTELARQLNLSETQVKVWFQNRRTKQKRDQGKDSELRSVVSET
VAX1 (Homo sapiens, UniProt Q5SQQ9 86-172, T142I), sequence (Q5SQQ9 86-172 T142I): as the sequence (Q5SQQ9 86-172 K157R) above, with T57I, R72K counted along it
NKX3-2 (Homo sapiens, UniProt P78367 192-278), sequence (P78367 192-278): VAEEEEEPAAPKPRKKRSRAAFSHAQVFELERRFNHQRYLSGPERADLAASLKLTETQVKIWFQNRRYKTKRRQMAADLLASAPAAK
NKX3-2 (Homo sapiens, UniProt P78367 192-278, P234S), sequence (P78367 192-278 P234S): as the sequence (P78367 192-278) above, with P43S counted along it
VAX1 (Homo sapiens, UniProt Q5SQQ9 86-172), sequence (Q5SQQ9 86-172): as the sequence (Q5SQQ9 86-172 K157R) above, with R72K counted along it
PROP1 (Homo sapiens, UniProt O75360 56-141, F88S), sequence (O75360 56-141 F88S): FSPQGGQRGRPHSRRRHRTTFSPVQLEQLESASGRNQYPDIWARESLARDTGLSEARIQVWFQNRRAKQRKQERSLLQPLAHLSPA
PROP1 (Homo sapiens, UniProt O75360 56-141), sequence (O75360 56-141): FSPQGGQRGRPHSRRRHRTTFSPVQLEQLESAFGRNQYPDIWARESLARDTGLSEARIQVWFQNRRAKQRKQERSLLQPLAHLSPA
PROP1 (Homo sapiens, UniProt O75360 56-141, R99H), sequence (O75360 56-141 R99H): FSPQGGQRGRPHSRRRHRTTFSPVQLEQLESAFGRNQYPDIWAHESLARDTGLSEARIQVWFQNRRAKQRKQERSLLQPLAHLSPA

AATCACCT
binding signal [1]: 8.74 upbm affinity estimate (log intensity, higher = more binding, comparable within an allelic series) | binding signal [2]: 7.3 upbm affinity estimate (log intensity, higher = more binding, comparable within an allelic series)

GACAGGGC
binding signal [1]: 6.65 upbm affinity estimate (log intensity, higher = more binding, comparable within an allelic series) | binding signal [3]: 6.63 upbm affinity estimate (log intensity, higher = more binding, comparable within an allelic series) | binding signal [2]: 6.47 upbm affinity estimate (log intensity, higher = more binding, comparable within an allelic series)

ACCCTCGC
binding signal [4]: 7.12 upbm affinity estimate (log intensity, higher = more binding, comparable within an allelic series) | binding signal [5]: 7.19 upbm affinity estimate (log intensity, higher = more binding, comparable within an allelic series) | binding signal [6]: 7.13 upbm affinity estimate (log intensity, higher = more binding, comparable within an allelic series)

ATTTCTAG
binding signal [4]: 9.13 upbm affinity estimate (log intensity, higher = more binding, comparable within an allelic series) | binding signal [5]: 8.86 upbm affinity estimate (log intensity, higher = more binding, comparable within an allelic series)

GCGGGAGC
binding signal [4]: 7.11 upbm affinity estimate (log intensity, higher = more binding, comparable within an allelic series) | binding signal [5]: 7.36 upbm affinity estimate (log intensity, higher = more binding, comparable within an allelic series) | binding signal [6]: 7.04 upbm affinity estimate (log intensity, higher = more binding, comparable within an allelic series)

CGCTAGCG
binding signal [4]: 7.32 upbm affinity estimate (log intensity, higher = more binding, comparable within an allelic series) | binding signal [5]: 7.37 upbm affinity estimate (log intensity, higher = more binding, comparable within an allelic series) | binding signal [6]: 7.28 upbm affinity estimate (log intensity, higher = more binding, comparable within an allelic series)

CGACCCAG
binding signal [4]: 7.38 upbm affinity estimate (log intensity, higher = more binding, comparable within an allelic series) | binding signal [5]: 7.45 upbm affinity estimate (log intensity, higher = more binding, comparable within an allelic series) | binding signal [6]: 7.3 upbm affinity estimate (log intensity, higher = more binding, comparable within an allelic series)

AATATTGG
binding signal [4]: 9.86 upbm affinity estimate (log intensity, higher = more binding, comparable within an allelic series) | binding signal [5]: 9.41 upbm affinity estimate (log intensity, higher = more binding, comparable within an allelic series) | binding signal [6]: 9.62 upbm affinity estimate (log intensity, higher = more binding, comparable within an allelic series)

CGACTCCG
binding signal [4]: 6.81 upbm affinity estimate (log intensity, higher = more binding, comparable within an allelic series) | binding signal [5]: 7.11 upbm affinity estimate (log intensity, higher = more binding, comparable within an allelic series) | binding signal [6]: 7.09 upbm affinity estimate (log intensity, higher = more binding, comparable within an allelic series)

ATAACGTG
binding signal [4]: 9.01 upbm affinity estimate (log intensity, higher = more binding, comparable within an allelic series) | binding signal [5]: 8.66 upbm affinity estimate (log intensity, higher = more binding, comparable within an allelic series) | binding signal [6]: 8.79 upbm affinity estimate (log intensity, higher = more binding, comparable within an allelic series)

CGCCGCTC
binding signal [4]: 7.19 upbm affinity estimate (log intensity, higher = more binding, comparable within an allelic series) | binding signal [5]: 7.18 upbm affinity estimate (log intensity, higher = more binding, comparable within an allelic series) | binding signal [6]: 7.31 upbm affinity estimate (log intensity, higher = more binding, comparable within an allelic series)

CCGGCAGC
binding signal [4]: 7.15 upbm affinity estimate (log intensity, higher = more binding, comparable within an allelic series) | binding signal [5]: 7.15 upbm affinity estimate (log intensity, higher = more binding, comparable within an allelic series) | binding signal [6]: 7.17 upbm affinity estimate (log intensity, higher = more binding, comparable within an allelic series)

GAGAATCC
binding signal [4]: 6.95 upbm affinity estimate (log intensity, higher = more binding, comparable within an allelic series) | binding signal [5]: 7.22 upbm affinity estimate (log intensity, higher = more binding, comparable within an allelic series) | binding signal [6]: 7.13 upbm affinity estimate (log intensity, higher = more binding, comparable within an allelic series)

CCGGTGCC
binding signal [4]: 7.09 upbm affinity estimate (log intensity, higher = more binding, comparable within an allelic series) | binding signal [5]: 7.25 upbm affinity estimate (log intensity, higher = more binding, comparable within an allelic series) | binding signal [6]: 7.13 upbm affinity estimate (log intensity, higher = more binding, comparable within an allelic series)

CGGCAAGA
binding signal [4]: 7.12 upbm affinity estimate (log intensity, higher = more binding, comparable within an allelic series) | binding signal [5]: 7.22 upbm affinity estimate (log intensity, higher = more binding, comparable within an allelic series) | binding signal [6]: 7.11 upbm affinity estimate (log intensity, higher = more binding, comparable within an allelic series)

CAACGCGG
binding signal [4]: 7.3 upbm affinity estimate (log intensity, higher = more binding, comparable within an allelic series) | binding signal [5]: 7.21 upbm affinity estimate (log intensity, higher = more binding, comparable within an allelic series) | binding signal [6]: 7.43 upbm affinity estimate (log intensity, higher = more binding, comparable within an allelic series)

CCGGCTTC
binding signal [4]: 6.96 upbm affinity estimate (log intensity, higher = more binding, comparable within an allelic series) | binding signal [5]: 7.09 upbm affinity estimate (log intensity, higher = more binding, comparable within an allelic series) | binding signal [6]: 6.93 upbm affinity estimate (log intensity, higher = more binding, comparable within an allelic series)

CCTTCGCC
binding signal [4]: 7.18 upbm affinity estimate (log intensity, higher = more binding, comparable within an allelic series) | binding signal [5]: 7.38 upbm affinity estimate (log intensity, higher = more binding, comparable within an allelic series) | binding signal [6]: 7.16 upbm affinity estimate (log intensity, higher = more binding, comparable within an allelic series)

ACGCATAA
binding signal [4]: 9.35 upbm affinity estimate (log intensity, higher = more binding, comparable within an allelic series) | binding signal [5]: 8.83 upbm affinity estimate (log intensity, higher = more binding, comparable within an allelic series) | binding signal [6]: 8.87 upbm affinity estimate (log intensity, higher = more binding, comparable within an allelic series)

AGCCTCCG
binding signal [4]: 6.91 upbm affinity estimate (log intensity, higher = more binding, comparable within an allelic series) | binding signal [5]: 7 upbm affinity estimate (log intensity, higher = more binding, comparable within an allelic series) | binding signal [6]: 6.91 upbm affinity estimate (log intensity, higher = more binding, comparable within an allelic series)

AGGGTCAG
binding signal [4]: 7.22 upbm affinity estimate (log intensity, higher = more binding, comparable within an allelic series) | binding signal [5]: 7.35 upbm affinity estimate (log intensity, higher = more binding, comparable within an allelic series) | binding signal [6]: 7.25 upbm affinity estimate (log intensity, higher = more binding, comparable within an allelic series)

CAAATCTA
binding signal [4]: 8.78 upbm affinity estimate (log intensity, higher = more binding, comparable within an allelic series) | binding signal [5]: 8.51 upbm affinity estimate (log intensity, higher = more binding, comparable within an allelic series)

AATTGACG
binding signal [4]: 10.6 upbm affinity estimate (log intensity, higher = more binding, comparable within an allelic series) | binding signal [5]: 10.1 upbm affinity estimate (log intensity, higher = more binding, comparable within an allelic series) | binding signal [6]: 10.2 upbm affinity estimate (log intensity, higher = more binding, comparable within an allelic series)

AAATTAGC
binding signal [4]: 11.9 upbm affinity estimate (log intensity, higher = more binding, comparable within an allelic series) | binding signal [5]: 11.5 upbm affinity estimate (log intensity, higher = more binding, comparable within an allelic series) | binding signal [6]: 11.6 upbm affinity estimate (log intensity, higher = more binding, comparable within an allelic series)

AGGCGGGA
binding signal [4]: 6.99 upbm affinity estimate (log intensity, higher = more binding, comparable within an allelic series) | binding signal [5]: 7.2 upbm affinity estimate (log intensity, higher = more binding, comparable within an allelic series) | binding signal [6]: 7.24 upbm affinity estimate (log intensity, higher = more binding, comparable within an allelic series)

CGTAATGA
binding signal [4]: 12.7 upbm affinity estimate (log intensity, higher = more binding, comparable within an allelic series) | binding signal [5]: 12.2 upbm affinity estimate (log intensity, higher = more binding, comparable within an allelic series) | binding signal [6]: 12.2 upbm affinity estimate (log intensity, higher = more binding, comparable within an allelic series)

ATTTATAA
binding signal [4]: 10.7 upbm affinity estimate (log intensity, higher = more binding, comparable within an allelic series) | binding signal [5]: 10.5 upbm affinity estimate (log intensity, higher = more binding, comparable within an allelic series) | binding signal [6]: 10.4 upbm affinity estimate (log intensity, higher = more binding, comparable within an allelic series)

CGCGGCAC
binding signal [4]: 6.77 upbm affinity estimate (log intensity, higher = more binding, comparable within an allelic series) | binding signal [5]: 7.02 upbm affinity estimate (log intensity, higher = more binding, comparable within an allelic series) | binding signal [6]: 7.21 upbm affinity estimate (log intensity, higher = more binding, comparable within an allelic series)

CTTCATCA
binding signal [4]: 9.74 upbm affinity estimate (log intensity, higher = more binding, comparable within an allelic series) | binding signal [5]: 9.33 upbm affinity estimate (log intensity, higher = more binding, comparable within an allelic series) | binding signal [6]: 9.51 upbm affinity estimate (log intensity, higher = more binding, comparable within an allelic series)

AAGTAAAT
binding signal [4]: 10.5 upbm affinity estimate (log intensity, higher = more binding, comparable within an allelic series) | binding signal [5]: 10.2 upbm affinity estimate (log intensity, higher = more binding, comparable within an allelic series) | binding signal [6]: 10.2 upbm affinity estimate (log intensity, higher = more binding, comparable within an allelic series)

CAGCGCAC
binding signal [4]: 7.28 upbm affinity estimate (log intensity, higher = more binding, comparable within an allelic series) | binding signal [5]: 7.22 upbm affinity estimate (log intensity, higher = more binding, comparable within an allelic series) | binding signal [6]: 7.26 upbm affinity estimate (log intensity, higher = more binding, comparable within an allelic series)

AGGTAAAT
binding signal [4]: 10.4 upbm affinity estimate (log intensity, higher = more binding, comparable within an allelic series) | binding signal [5]: 10.2 upbm affinity estimate (log intensity, higher = more binding, comparable within an allelic series) | binding signal [6]: 10.2 upbm affinity estimate (log intensity, higher = more binding, comparable within an allelic series)

ATATCGAA
binding signal [4]: 8.69 upbm affinity estimate (log intensity, higher = more binding, comparable within an allelic series) | binding signal [5]: 8.53 upbm affinity estimate (log intensity, higher = more binding, comparable within an allelic series)

CGAAGCAG
binding signal [4]: 6.89 upbm affinity estimate (log intensity, higher = more binding, comparable within an allelic series) | binding signal [5]: 7.23 upbm affinity estimate (log intensity, higher = more binding, comparable within an allelic series) | binding signal [6]: 7.1 upbm affinity estimate (log intensity, higher = more binding, comparable within an allelic series)

ATCGTTCA
binding signal [4]: 9.46 upbm affinity estimate (log intensity, higher = more binding, comparable within an allelic series) | binding signal [5]: 9.08 upbm affinity estimate (log intensity, higher = more binding, comparable within an allelic series) | binding signal [6]: 9.31 upbm affinity estimate (log intensity, higher = more binding, comparable within an allelic series)

GTCCCTAA
binding signal [4]: 9.58 upbm affinity estimate (log intensity, higher = more binding, comparable within an allelic series) | binding signal [5]: 9.36 upbm affinity estimate (log intensity, higher = more binding, comparable within an allelic series) | binding signal [6]: 9.3 upbm affinity estimate (log intensity, higher = more binding, comparable within an allelic series)

CTGAGCCC
binding signal [4]: 7.3 upbm affinity estimate (log intensity, higher = more binding, comparable within an allelic series) | binding signal [5]: 7.49 upbm affinity estimate (log intensity, higher = more binding, comparable within an allelic series) | binding signal [6]: 7.38 upbm affinity estimate (log intensity, higher = more binding, comparable within an allelic series)

GCTCAGCC
binding signal [4]: 6.9 upbm affinity estimate (log intensity, higher = more binding, comparable within an allelic series) | binding signal [5]: 6.99 upbm affinity estimate (log intensity, higher = more binding, comparable within an allelic series) | binding signal [6]: 6.88 upbm affinity estimate (log intensity, higher = more binding, comparable within an allelic series)

AAGTAGCT
binding signal [4]: 9.67 upbm affinity estimate (log intensity, higher = more binding, comparable within an allelic series) | binding signal [5]: 9.41 upbm affinity estimate (log intensity, higher = more binding, comparable within an allelic series) | binding signal [7]: 11.8 upbm affinity estimate (log intensity, higher = more binding, comparable within an allelic series) | binding signal [6]: 9.35 upbm affinity estimate (log intensity, higher = more binding, comparable within an allelic series) | binding signal [8]: 11.9 upbm affinity estimate (log intensity, higher = more binding, comparable within an allelic series)

AGCCGGTG
binding signal [4]: 7.24 upbm affinity estimate (log intensity, higher = more binding, comparable within an allelic series) | binding signal [5]: 7.45 upbm affinity estimate (log intensity, higher = more binding, comparable within an allelic series) | binding signal [6]: 7.26 upbm affinity estimate (log intensity, higher = more binding, comparable within an allelic series)

CGCGCTAG
binding signal [4]: 7.18 upbm affinity estimate (log intensity, higher = more binding, comparable within an allelic series) | binding signal [5]: 7.3 upbm affinity estimate (log intensity, higher = more binding, comparable within an allelic series) | binding signal [6]: 7.16 upbm affinity estimate (log intensity, higher = more binding, comparable within an allelic series)

CGGAGACC
binding signal [4]: 6.9 upbm affinity estimate (log intensity, higher = more binding, comparable within an allelic series) | binding signal [5]: 7.22 upbm affinity estimate (log intensity, higher = more binding, comparable within an allelic series) | binding signal [6]: 7.28 upbm affinity estimate (log intensity, higher = more binding, comparable within an allelic series)

GTTTACAA
binding signal [9]: 11.6 upbm affinity estimate (log intensity, higher = more binding, comparable within an allelic series)

CGTTAACG
binding signal [7]: 10.4 upbm affinity estimate (log intensity, higher = more binding, comparable within an allelic series) | binding signal [8]: 10.5 upbm affinity estimate (log intensity, higher = more binding, comparable within an allelic series)

CATCACTA
binding signal [7]: 11.5 upbm affinity estimate (log intensity, higher = more binding, comparable within an allelic series) | binding signal [8]: 11.5 upbm affinity estimate (log intensity, higher = more binding, comparable within an allelic series)
